# Reference: the supplement of paper PMC10338343
# ± gives the standard deviation.
# Test system: MILI (PIWIL2) piRISC loaded with L1MC piRNA (26 nt)
# Experiment: pre-steady-state target cleavage rate (min^-1); guide: L1MC piRNA 5'p-UAACUAAAUACUAUGCAAGCUGUAGG; MIWI and MILI are mouse PIWI proteins and EfPiwi is from a freshwater sponge; tags in brackets are library labels; higher = faster piRNA-guided slicing of the target
# Settings: auxiliary factor: 500 nM mouse GTSF1
# In short: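 Sequencing of uncleaved targets, normalised to depth and to weakly complementary targets, was the readout of this Cleave-'n-Seq assay. A transcribed, DNA-blocked target RNA library (0.1 nM) was mixed with 1 nM active affinity-purified piRISC carrying one synthetic guide, with or without 500 nM GTSF1 partner protein, in HEPES–potassium acetate buffer at 33 °C for 0–8 or 0–960 min. Three trials were pooled, k3 was capped at 0.0001 min^-1, and a burst-and-steady-state fit gave the pre-steady-state cleavage rate.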
row,Sequence,pre-steady-state target cleavage rate
1,UCCUGGAUCAGCUUCCAUAGAAUUUAGUUA,0.0103 ± 0.0054
2,UCCUGGAUGUCGAAGCAUAGUAUUGAGUUA,0.00685 ± 0.0034
3,UCCUGGAACAGCUACGAUAGUAUUUAGAAA,0.0308 ± 0.011
4,UCCUGCUACAGGUUGCAUAGUAUUUACUUA,0.0231 ± 0.011
5,UCCUGGAUGUCGAAGCAUAGUAUUUACGUUA,0.0359 ± 0.0066
6,UCCUGGAACUCGUUGCAUAGUAUUUACAAA,0.0537 ± 0.013
7,UCCUGGAACAGCUUGCAUAGUUUUUACUUA,0.0363 ± 0.011
8,UCCUGGAUGUCGAUGCAUAGUAUUUAUUA,0.00695 ± 0.0047
9,UCCUGGAUGUGCUUGCAUUGUAUUUACUUA,0.0239 ± 0.0082
10,UCCUGCUACACCUUGCAUAGUAUAUAGUUA,0.18 ± 0.037
11,UCCUGGAUGUGCUUGCAUAGUAUUAAGAAA,0.00586 ± 0.0036
12,UCCUGGAUGUCGAAGCAUAGUAUUAUGUUA,0.00859 ± 0.0044
13,UCCUGGAUGUCCUUGCAUAAUAUUUAGUUA,0.0892 ± 0.015
